Consider 18 compounds from PubChem BioAssay (NCATS).

Each structure is given as a SMILES string. Records with an inconclusive call do not appear. Unmarked numbers belong to inactive results. Active and inactive are the calls of the source. Calls follow the shape of the dose curve; as a rule, active = well fitted inhibition curve with a large enough effect; inconclusive = small, poorly fitted or top-dose-only effect; inactive = flat fitted curve, though single readings scatter.

A short description of experiment [1]: qHTS profiling for inhibitors of Plasmodium falciparum proliferation (AID 504749). Also: nearly all actives have a fitted effect of over 60% in size.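 As to activity, negative = inhibition: 0% = DMSO vehicle and full inhibition = artemisinin control.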 The following applies: P. falciparum in erythrocytes, SYBR Green DNA, 72 h. The essentials:
(§1)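 P. falciparum-infected erythrocytes (0.3% parasitemia, 2.5% hematocrit final) were exposed to compounds for 72 h at 37 C in 5% CO2, then lysed with SYBR Green buffer overnight at room temperature; parasite DNA fluorescence was normalized to artemisinin and DMSO controls.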

The subject of another experiment is 3D7. The experiment is described as above. The following applies: P. falciparum in erythrocytes, SYBR Green DNA, 72 h; series mostly up to 28.7 µM. The gist of the method:
as §1

The next experiment deals with 7G8. The description is as above. The following applies: P. falciparum in erythrocytes, SYBR Green DNA, 72 h; series mostly up to 28.7 µM. The essentials: as §1
The test system of a further experiment is AA1029. Described as above. The following applies: P. falciparum in erythrocytes, SYBR Green DNA, 72 h; series mostly up to 28.7 µM. The gist of the method:
as §1

The subject of another experiment is AS120. The description is as above. Conditions: P. falciparum in erythrocytes, SYBR Green DNA, 72 h; series mostly up to 28.7 µM. The gist of the method:
as §1

The next experiment concerns ATS189. The experiment is described as above. Conditions: P. falciparum in erythrocytes, SYBR Green DNA, 72 h; series mostly up to 28.7 µM. The gist of the method:
as §1

Another experiment has as its system ATS95. The experiment is described as above. The following applies: P. falciparum in erythrocytes, SYBR Green DNA, 72 h; series mostly up to 28.7 µM. The essentials:
as §1

Another experiment relates to C2A. The experiment is described as above. The following applies: P. falciparum in erythrocytes, SYBR Green DNA, 72 h; series mostly up to 28.7 µM. The gist of the method: as §1
A further experiment concerns CP185. The description is as above. Conditions: P. falciparum in erythrocytes, SYBR Green DNA, 72 h; series mostly up to 28.7 µM. The essentials: as §1
The test system of a further experiment is CP191. The experiment is described as above. The following applies: P. falciparum in erythrocytes, SYBR Green DNA, 72 h; series mostly up to 28.7 µM. The essentials: as §1
[2] abbreviates: at 28.7 µM (top of the series), parasite line A.
Setting [3] is: at 28.7 µM (top of the series), parasite line B.
[4] abbreviates: at 12.8 µM (top of the series), parasite line A.
The mark [5] stands for this setting: at 12.8 µM (top of the series), parasite line B.
Potency is read from the fitted curve at half-maximal effect.

Consider `CN=C(NC#N)NCCSCc1csc(N=C(N)N)n1`, for which the activity, negative = inhibition in [1] (setting [2]) is 2.51%; in [1] (setting [3]) it was -0.371%. Also, the Potency entry with 3D7, in the experiment with 7G8, with AA1029, with AS120, with ATS189 and with ATS95 was “inactive” in each case. Also, the Potency result with C2A, with CP185 and in the experiment on CP191 was “inactive” in each case.

On to `C1CCc2nnnn2CC1`, for which the figures for the activity, negative = inhibition in [1] (setting [2]) and in [1] (setting [3]) were 11.2% and 0.626%, respectively. Also, the Potency entry with 3D7, in the experiment on 7G8, in the experiment on AA1029, in the experiment on AS120, with ATS189 and in the experiment with ATS95 was “inactive” in each case. Moreover, the Potency entry in the experiment on C2A, in the experiment with CP185 and in the experiment with CP191 was “inactive” in each case.

Take `COc1cc(OC)cc(OC)c1`: the activity, negative = inhibition in experiment [1] (setting [2]) was 14.7%; in [1] (setting [3]) it was 2.05%. Also, the Potency result in the experiment on 3D7, in the experiment with 7G8, in the experiment with AA1029, with AS120, with ATS189 and in the experiment with ATS95 was “inactive” throughout. Moreover, the Potency entry in the experiment on C2A, in the experiment with CP185 and with CP191 was “inactive” throughout.

For `Nc1cc(Cl)c(NC2=NCCN2)c(Cl)c1`, the figures for the activity, negative = inhibition in experiment [1] (setting [2]) and in experiment [1] (setting [3]) were 18.9% and 15.3%, respectively. Further, the Potency entry in the experiment with 3D7, in the experiment on 7G8, in the experiment with AA1029, in the experiment on AS120, in the experiment with ATS189 and in the experiment on ATS95 was “inactive” throughout. Also, the Potency result with C2A, with CP185 and in the experiment with CP191 was “inactive” throughout.

Regarding `Cc1c(C(C)C)c(=O)n(-c2ccccc2)n1C`, the activity, negative = inhibition in experiment [1] (setting [2]) is 5.32%; in [1] (setting [3]) it was 0.527%. The Potency result in the experiment with 3D7, in the experiment with 7G8, in the experiment with AA1029, in the experiment with AS120, in the experiment on ATS189 and with ATS95 was “inactive” throughout. Moreover, the Potency result in the experiment on C2A, in the experiment with CP185 and with CP191 was “inactive” in each case.

On to `COc1ccc(CN2CCN(C(c3ccc(F)cc3)c3ccc(F)cc3)CC2)c(OC)c1OC`, for which the Potency is 8.91 µM (active) in experiment [1] (parasite line A); 8.91 µM (active) in experiment [1] (parasite line B); 7.94 µM (active) in the experiment with 3D7; 2.82 µM (active) with 7G8; 10 µM (active) in the experiment on AA1029; 7.08 µM (active) in the experiment with AS120. Further, the Potency in the experiment on ATS189 is 10 µM (active); in the experiment with ATS95, 12.6 µM (active); in the experiment with C2A, 12.6 µM (active); with CP185, 10 µM (active); with CP191, 7.94 µM (active).

For `Cc1c(C(N)=O)cc([N+](=O)[O-])cc1[N+](=O)[O-]`, the figures for the activity, negative = inhibition in experiment [1] (setting [2]) and in [1] (setting [3]) were -7.97% and -2.31%, respectively. The Potency entry in the experiment with 3D7, in the experiment on 7G8, in the experiment on AA1029, with AS120, with ATS189 and in the experiment on ATS95 was “inactive” throughout. The Potency entry with C2A, in the experiment with CP185 and with CP191 was “inactive” throughout.

As to `CCCCCCc1ccc(O)cc1O`, the activity, negative = inhibition in [1] (setting [2]) was 6.34%; in experiment [1] (setting [3]) it was 12.1%. Besides, the Potency entry in the experiment with 3D7, with 7G8, in the experiment on AA1029, in the experiment with AS120, with ATS189 and in the experiment on ATS95 was “inactive” in each case. For the same compound, the Potency entry with C2A, in the experiment on CP185 and in the experiment on CP191 was “inactive” in each case.

With `CCCCCCC[N+](CC)(CC)CCCCc1ccc(Cl)cc1`, the Potency in experiment [1] (parasite line A) is 1.78 µM (active); in experiment [1] (parasite line B) it was 2.24 µM (active); in the experiment on 3D7, 1.41 µM (active); in the experiment on 7G8 it was 0.631 µM (active); with AA1029, 2 µM (active); in the experiment on AS120, 2.51 µM (active). Also, the Potency in the experiment with ATS189 is 2.82 µM (active); in the experiment on ATS95, 2.24 µM (active); in the experiment with C2A it was 1.58 µM (active); with CP185 it was 2 µM (active); in the experiment on CP191 it was 2 µM (active).

As for `CC(=O)Oc1ccc(C(c2ccc(OC(C)=O)cc2)c2ccccn2)cc1`, the activity, negative = inhibition in experiment [1] (setting [2]) is 0.325%; in experiment [1] (setting [3]), 3.02%. Further, the Potency result in the experiment on 3D7, in the experiment with 7G8, in the experiment on AA1029, in the experiment on AS120, with ATS189 and with ATS95 was “inactive” in each case. In addition, the Potency entry with C2A, in the experiment on CP185 and in the experiment with CP191 was “inactive” throughout.

As to `CC(=O)Nc1c(I)cc(I)c(C(=O)O)c1I`, the results for the activity, negative = inhibition in [1] (setting [2]) and in [1] (setting [3]) were 6.87% and 14.3%, respectively. Moreover, the Potency result in the experiment with 3D7, with 7G8, in the experiment on AA1029, in the experiment with AS120, in the experiment on ATS189 and in the experiment on ATS95 was “inactive” throughout. Besides, the Potency result in the experiment on C2A, with CP185 and with CP191 was “inactive” in each case.

Turning to `CC(=O)N(O)CCCCCNC(=O)CCC(=O)N(O)CCCCCNC(=O)CCC(=O)N(O)CCCCCN`, the activity, negative = inhibition in experiment [1] (setting [4]) is 5.32%; in experiment [1] (setting [5]) it was 1.3%. Further, the Potency entry in the experiment on 3D7, in the experiment with 7G8, with AA1029, in the experiment on AS120, in the experiment with ATS189 and with ATS95 was “inactive” in each case. Further, the Potency entry in the experiment with C2A, in the experiment with CP185 and in the experiment with CP191 was “inactive” throughout.

In the case of `NCCc1ccn[nH]1`, the activity, negative = inhibition is 6.26% in experiment [1] (setting [4]) and 12.5% in experiment [1] (setting [5]). The Potency result with 3D7, with 7G8, with AA1029, in the experiment with AS120, in the experiment with ATS189 and with ATS95 was “inactive” each time. The Potency entry in the experiment on C2A, in the experiment with CP185 and in the experiment on CP191 was “inactive” each time.

Consider `Nc1ccc(C(=O)Nc2ccccc2N)cc1`, for which the activity, negative = inhibition in experiment [1] (setting [2]) was -0.627%; in experiment [1] (setting [3]) it was 14.4%. Moreover, the Potency result with 3D7, with 7G8, in the experiment on AA1029, in the experiment with AS120, in the experiment with ATS189 and in the experiment on ATS95 was “inactive” each time. Moreover, the Potency entry in the experiment on C2A, in the experiment on CP185 and with CP191 was “inactive” in each case.

In the case of `O=S1(=O)c2cccc3cccc(c23)N1CCCN1CCN(c2ccc(F)cc2)CC1`, the results for the activity, negative = inhibition in experiment [1] (setting [2]) and in experiment [1] (setting [3]) were 7.63% and -0.586%, respectively. In addition, the Potency entry with 3D7, in the experiment on AA1029, in the experiment with AS120, in the experiment on ATS189, in the experiment on ATS95 and in the experiment with C2A was “inactive” each time. For the same compound, the Potency result in the experiment on CP185 and with CP191 was “inactive” in each case. In addition, the Potency with 7G8 was 12.6 µM (active).

Regarding `CCOC(=O)n1ccn(C)c1=S`, the activity, negative = inhibition in experiment [1] (setting [4]) was 10%; in [1] (setting [5]) it was -6.82%. In addition, the Potency result in the experiment on 3D7, in the experiment with 7G8, in the experiment with AA1029, in the experiment on AS120, in the experiment on ATS189 and with ATS95 was “inactive” each time. Also, the Potency result in the experiment with C2A, in the experiment on CP185 and in the experiment with CP191 was “inactive” throughout.

As for `Cc1cc(N)c2cc(NC(=O)Nc3ccc4nc(C)cc(N)c4c3)ccc2n1`, the Potency in experiment [1] (parasite line A) is 8.91 µM (active); in experiment [1] (parasite line B) it was 11.2 µM (active); in the experiment on 3D7 it was 7.08 µM (active); with 7G8, 2.24 µM (active); in the experiment on AA1029, 14.1 µM (active); in the experiment on AS120, 12.6 µM (active). Further, the Potency is 5.62 µM (active) with ATS189; 11.2 µM (active) in the experiment on ATS95; 10 µM (active) in the experiment on C2A; 11.2 µM (active) in the experiment with CP185; 0.631 µM (active) in the experiment on CP191.

With `NC(CO)(CO)CO`, the activity, negative = inhibition in experiment [1] (setting [2]) is 6.7%; in experiment [1] (setting [3]), -0.553%. In addition, the Potency entry in the experiment on 3D7, in the experiment on 7G8, with AA1029, in the experiment with AS120, with ATS189 and in the experiment with ATS95 was “inactive” each time. Besides, the Potency result with C2A, with CP185 and in the experiment on CP191 was “inactive” in each case.
